Measurements: PubChem BioAssay (Tox21)
Inconclusive results are not listed. The source made the active and inactive calls. Unless noted, the call rests on the fitted dose curve; in most records, active means well fitted curve in the direction sought with a large enough effect in the repeat runs; inconclusive means weak or mixed curves; inactive means no such curve, though single readings can be large; an effect the other way counts as inactive or inconclusive.

Experiments:
[1] = qHTS assay for small molecules that induce genotoxicity in human embryonic kidney cells expressing luciferase-tagged ATAD5 (AID 651632); further: nearly all actives have a fitted effect of over 15% in size
How it was run: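 Genotoxicity read-out via ATAD5-luciferase: HEK293T cells, 16 hr compound incubation at 37C, Amplite detection.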

[2] = qHTS assay for small molecule agonists of the p53 signaling pathway - cell viability (AID 651633; calls by dose curve;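 further: p53RE-bla HCT reporter cells with a stable beta-lactamase p53 reporter; series mostly up to about 83 µM; nearly all actives have a fitted effect of over 30% in size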)
How it was run: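 Viability counter-read: CellTiter-Glo luminescence (30 min, room temperature) in the same p53RE-bla plates. These plates had been exposed to compounds for 16 h at 37 C.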

[3] = qHTS assay for small molecules that induce genotoxicity in human embryonic kidney cells expressing luciferase-tagged ATAD5 - cell viability (AID 651634; calls by dose curve; further: nearly all actives have a fitted effect of over 25% in size)
How it was run: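 Live-cell protease activity (CellTiter-Fluor, fluorescence) indicates viability. HEK293T cells with luciferase-tagged ATAD5; 15.5 hr compound treatment at 37C.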

[4] = qHTS assay for small molecule disruptors of the mitochondrial membrane potential - cell viability (AID 720634; calls by dose curve;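 further: human HepG2 liver cancer cells; series mostly up to about 83 µM; nearly all actives have a fitted effect of over 20% in size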)
How it was run: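 Human hepatoma HepG2 cells were treated for 1 hr with test chemicals, then given m-MPI dye and CellTiter-Glo. Cell viability reflects luminescence proportional to cellular ATP.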

[5] = qHTS assay for small molecule disruptors of the mitochondrial membrane potential (AID 720635)
How it was run: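 Mitochondrial membrane potential tracked with Mito-MPS dye, red aggregates (ex 540/em 590 nm) against green monomers (ex 490/em 535 nm). Compound treatment 1 hr at 37C, dye 30 min in HepG2.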

[6] = qHTS assay to test for compound auto fluorescence at 590 nm (red) in HepG2 cells (AID 720674)
How it was run: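 We screened compounds on adherent HepG2 cells, incubating them for an hour at 37 C in 5% CO2 before reading emission at 590 nm under 540 nm excitation; values reflect equivalence to Rose Bengal sodium fluorescence.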

[7] = qHTS assay to test for compound auto fluorescence at 535 nm (green) in HepG2 cells (AID 720675)
[8] = qHTS assay to test for compound auto fluorescence at 460 nm (blue) in HEK293 cells (AID 720678)
How it was run: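 After cell attachment (4-5 hr, 37C), compounds were pinned onto HEK293 monolayers in 10% dialyzed FBS medium. The blue channel (405/460 nm) was read following overnight culture. Equivalency was calculated against triamterene.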

[9] = qHTS assay to test for compound auto fluorescence at 590 nm (red) in HEK293 cells (AID 720679)
How it was run: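 Plates of HEK293 cells (10% dialyzed FBS) are treated with 23 nL compound or DMSO vehicle after a 4-5 hr attachment period, incubated overnight at 37C, and read for red fluorescence at 540/590nm.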

[10] = qHTS assay to test for compound auto fluorescence at 535 nm (green) in HEK293 cells (AID 720680)
[11] = qHTS assay to test for compound auto fluorescence at 535 nm (green) in HEK293 cell free culture (AID 720682)
How it was run: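 Read-out: 485/535 nm fluorescence intensity, calibrated against fluorescein. Medium only (DMEM + 10% FBS, no cells); test compound or DMSO vehicle added by pintool before plate reading.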

[12] = qHTS assay to test for compound auto fluorescence at 590 nm (red) in HEK293 cell free culture (AID 720683)
How it was run: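 Red-channel autofluorescence of compounds in culture medium (DMEM, 10% FBS), no cells, measured at 540/590 nm. Rose Bengal sodium is the reference fluorophore for equivalence.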

[13] = qHTS assay to test for compound auto fluorescence at 590 nm (red) in HepG2 cell free culture (AID 720684)
How it was run: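 Steps: dispense MEM/10% FBS medium, no cells; pin compound or DMSO vehicle; read red channel, Ex/Em 540/590 nm. Output given as Rose Bengal sodium equivalents.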

[14] = qHTS assay to test for compound auto fluorescence at 460 nm (blue) in HepG2 cell free culture (AID 720685)
How it was run: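 Compound (23 nL) or DMSO pinned into cell-free MEM with 10% FBS; blue fluorescence read at 405/460 nm excitation/emission, expressed as auto-fluorescence equivalency to triamterene.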

[15] = qHTS assay to test for compound auto fluorescence at 535 nm (green) in HepG2 cell free culture (AID 720686)
[16] = qHTS assay to test for compound auto fluorescence at 460 nm (blue) in HepG2 cells (AID 720687)
How it was run: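 Blue-channel autofluorescence (Ex/Em 405/460 nm, triamterene-equivalent) was measured after 1 hr compound exposure at 37 C, 5% CO2. Cells were HepG2, plated overnight at 37 C in MEM plus 10% FBS.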

[17] = molecular target: Glucocorticoid receptor (Homo sapiens) (UniProt P04150); experiment: qHTS assay to identify small molecule agonists of the glucocorticoid receptor (GR) signaling pathway (AID 720691; active means well fitted activation curve with a large enough effect in the signal ratio in the repeat runs, not every such curve was filed as active; the % refers to the signal ratio)
Chain of Glucocorticoid receptor (Homo sapiens) (P04150 whole entry, looked up): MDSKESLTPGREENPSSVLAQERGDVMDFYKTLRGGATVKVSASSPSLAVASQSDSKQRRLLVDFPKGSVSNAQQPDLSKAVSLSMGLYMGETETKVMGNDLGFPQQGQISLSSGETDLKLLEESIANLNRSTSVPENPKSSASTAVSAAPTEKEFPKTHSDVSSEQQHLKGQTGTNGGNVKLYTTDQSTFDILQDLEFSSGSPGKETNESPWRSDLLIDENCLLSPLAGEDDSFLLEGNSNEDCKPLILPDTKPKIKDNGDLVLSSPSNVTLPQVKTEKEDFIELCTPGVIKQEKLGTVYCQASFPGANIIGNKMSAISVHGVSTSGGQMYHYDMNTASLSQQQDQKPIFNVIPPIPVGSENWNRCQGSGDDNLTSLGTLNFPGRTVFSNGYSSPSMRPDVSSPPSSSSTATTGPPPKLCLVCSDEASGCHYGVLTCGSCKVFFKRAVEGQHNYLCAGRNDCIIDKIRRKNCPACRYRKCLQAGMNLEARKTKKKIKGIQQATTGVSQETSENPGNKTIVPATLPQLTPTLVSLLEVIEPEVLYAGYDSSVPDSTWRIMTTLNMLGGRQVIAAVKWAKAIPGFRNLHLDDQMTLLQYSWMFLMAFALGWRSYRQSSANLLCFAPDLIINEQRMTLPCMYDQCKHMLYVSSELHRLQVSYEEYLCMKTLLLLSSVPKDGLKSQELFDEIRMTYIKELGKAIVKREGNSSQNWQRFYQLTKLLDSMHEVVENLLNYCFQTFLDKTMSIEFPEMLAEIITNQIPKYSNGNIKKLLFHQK
How it was run: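 Beta-lactamase reporter activity, read as fluorescence intensity, was measured in GR-bla HeLa cells exposed to compounds for 18 h at 37 C and then loaded with LiveBLAzer B/G FRET substrate for 2 h at room temperature.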

[18] = molecular target: Glucocorticoid receptor (Homo sapiens) (UniProt P04150); experiment: qHTS assay to identify small molecule antagonists of the glucocorticoid receptor (GR) signaling pathway (AID 720692; active means well fitted inhibition curve with a large enough effect in the signal ratio in the repeat runs, not every such curve was filed as active; the % refers to the signal ratio)
How it was run: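 Fluorescence from cleaved LiveBLAzer B/G FRET substrate reports GRE-driven beta-lactamase in HeLa cells; compounds are tested against 5 nM dexamethasone (final) over 18 h at 37 C, substrate incubation 2 h at room temperature.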

[19] = qHTS assay to test for compound auto fluorescence at 460 nm (blue) in HEK293 cell free culture (AID 720681)
How it was run: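 Blue fluorescence (Ex 405/Em 460 nm, triamterene-equivalent) was read immediately after pin transfer of compound or DMSO into medium (DMEM, 10% FBS) without cells.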
On the % scale 0 is the no-effect control and ±100 the full control effect.

C[C@H]1CNCCc2ccc(Cl)cc21
inactive: Potency [1] | Potency [2] | Potency [3] | Potency [4] | Potency [5] | outcome [6] | outcome [7] | outcome [8] | outcome [9] | outcome [10] | outcome [11] | outcome [12] | outcome [13] | outcome [14] | outcome [15] | outcome [16] | outcome [17] | Potency [18]

NC(=O)CI
inactive: Potency [1] | Potency [2] | Potency [3] | Potency [4] | outcome [6] | outcome [7] | outcome [8] | outcome [9] | outcome [10] | outcome [19] | outcome [11] | outcome [12] | outcome [13] | outcome [14] | outcome [16]

CC1C(=O)C[C@]2(C(C)C)C[C@H]12 (stereo not given in full)
inactive: Potency [1] | Potency [2] | Potency [3] | Potency [4] | Potency [5] | outcome [6] | outcome [7] | outcome [8] | outcome [9] | outcome [10] | outcome [11] | outcome [13] | outcome [14] | outcome [15] | outcome [16]

CNP(=O)(OC)Oc1ccc(C(C)(C)C)cc1Cl (stereo not given)
inactive: Potency [1] | Potency [2] | Potency [3] | Potency [4] | Potency [5] | outcome [6] | outcome [7] | outcome [9] | outcome [10] | outcome [19] | outcome [11] | outcome [12] | outcome [13] | outcome [14] | outcome [15] | outcome [16] | outcome [17]

CCOC(=O)[C@]1(c2ccccc2)Oc2ccccc2[C@@H]1N
inactive: Potency [1] | Potency [2] | Potency [3] | Potency [4] | outcome [6] | outcome [7] | outcome [8] | outcome [9] | outcome [10] | outcome [11] | outcome [12] | outcome [13] | outcome [14] | outcome [15] | outcome [16]

Clc1ccc(C(OCCN2CCCCC2)c2ccccc2)cc1 (stereo not given)
inactive: Potency [1] | Potency [2] | Potency [3] | Potency [4] | fluorescence, relative to Rose Bengal [6] -0.716% [at 18.6 µM] | fluorescence, % of fluorescein control [7] -0.0264% [at 18.6 µM] | fluorescence, % of triamterene [8] 0.0368% [at 18.6 µM] | fluorescence, % of fluorescent control [9] 0.965% [at 18.6 µM] | fluorescence, % of fluorescein [10] -0.14% [at 18.6 µM] | fluorescence, % of fluorescent control [19] -0.141% [at 18.6 µM] | activity change [11] -0.263% [at 18.6 µM] | fluorescence, % of Rose Bengal [13] 0.0745% [at 18.6 µM] | fluorescence, % of fluorescent control [14] 0.0001% [at 18.6 µM] | fluorescence, % of fluorescein control [15] -0.0362% [at 18.6 µM] | fluorescence, % of fluorescent control [16] 0.1% [at 18.6 µM] | outcome [17] | Potency [18]

CCCC(=O)Cl
inactive: Potency [1] | Potency [2] | Potency [3] | Potency [4] | Potency [5] | outcome [6] | outcome [7] | outcome [9] | outcome [10] | outcome [19] | outcome [11] | outcome [12] | outcome [13] | outcome [14] | outcome [15] | outcome [16] | outcome [17] | Potency [18]

CCOP(=S)(OCC)Oc1cc(Cl)c(Br)cc1Cl
inactive: Potency [1] | Potency [2] | Potency [3] | outcome [6] | outcome [7] | outcome [8] | outcome [9] | outcome [10] | outcome [19] | outcome [11] | outcome [12] | outcome [13] | outcome [14] | outcome [16]

ClP(Cl)(Cl)(Cl)Cl
inactive: Potency [1] | Potency [2] | Potency [3] | Potency [4] | outcome [6] | outcome [7] | outcome [8] | outcome [10] | outcome [19] | outcome [11] | outcome [13] | outcome [14] | outcome [16] | outcome [17] | Potency [18]

O=Cc1ccc(Cl)cc1Cl
inactive: Potency [1] | Potency [2] | Potency [3] | Potency [4] | outcome [6] | outcome [7] | outcome [8] | outcome [9] | outcome [10] | outcome [19] | outcome [11] | outcome [12] | outcome [13] | outcome [14] | outcome [15] | outcome [16] | outcome [17]

CN1C(=O)C(O)N=C(c2ccccc2)c2cc(Cl)ccc21 (stereo not given)
inactive: Potency [1] | Potency [2] | Potency [3] | Potency [4] | outcome [6] | outcome [7] | outcome [9] | outcome [10] | outcome [19] | outcome [11] | outcome [12] | outcome [13] | outcome [14] | outcome [15] | outcome [16]

CCOP(O)OCC
inactive: Potency [1] | Potency [2] | Potency [3] | Potency [4] | outcome [6] | outcome [7] | outcome [8] | outcome [9] | outcome [10] | outcome [19] | outcome [11] | outcome [12] | outcome [13] | outcome [14] | outcome [15] | outcome [16] | outcome [17] | Potency [18]

CN1[C@@H]2CC[C@H]1CC(OC(=O)c1cc(Cl)cc(Cl)c1)C2 (stereo not given in full)
inactive: Potency [1] | Potency [2] | Potency [3] | Potency [4] | outcome [6] | outcome [7] | outcome [9] | outcome [10] | outcome [19] | outcome [11] | outcome [12] | outcome [13] | outcome [14] | outcome [15] | outcome [16] | outcome [17]
